The record followed here is PubChem BioAssay (NCATS).

Several values for one entry are separate records, joined by “and”; a condition that tells them apart may be missing. Identical values can stand only once. Records with an inconclusive call do not appear. Activity calls are given as the source filed them. Unless noted, calls follow the shape of the dose curve; as a rule, active = well fitted curve in the direction sought with a large enough effect; inconclusive = small, poorly fitted or top-dose-only effect, or another doubt; inactive = no such curve, though single readings can be large; an effect the other way counts as inactive or inconclusive.

Assay [1] in a line: qHTS for compounds that reverse cellular toxicity of Amyloid beta (A-beta) peptide in yeast: LOPAC Validation Assay (AID 720559). Also: potency is read from the fitted curve at half-maximal effect. The settings on record: Potency: rescue of growth toxicity. Put shortly: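 Rescue of A-beta toxicity was scored as yeast growth by 600 nm absorbance after 48 hr at 30 C with compound. Normalization used DMSO (negative) and equimolar ferric chloride plus clioquinol (positive).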
On the technique in general: In qHTS, concentration-response curves come from the screen itself.

A short description of assay [2]: qHTS for Activators of Parkin Expression: LOPAC Validation Assay (NLuc Reporter) (AID 720572;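 also: 0% = DMSO and 100% = positive control compound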). Put shortly: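 Neuronal cells with a Parkin promoter-driven FLuc/NLuc coincidence reporter were treated 24 h at 37 C in 7-point dose response (LOPAC). NLuc luminescence read after FLuc; signals normalized to DMSO and positive control (100%).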
Assay [3] is described as follows: qHTS for Activators of Parkin Expression: LOPAC Validation Assay (FLuc Reporter) (AID 720573;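 also: 0% = DMSO and 100% = positive control compounds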). Put shortly:
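FLuc signal from Parkin-promoter coincidence reporter neuronal cells, normalized to DMSO and positive control (100%). Cells (1,500/well) pre-incubated 24 h, then exposed to LOPAC compounds in 7-point dose response for 24 h at 37 C, 5% CO2.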

Assay [4] has as its target T1, Hexokinase-4 (Homo sapiens) + Glucokinase regulatory protein (Homo sapiens) (UniProt P35557+Q14397). Description: qHTS assay for inhibitors of recombinant human GCK-GKRP interaction: Diaphorase-coupled assay (AID 743205). Put shortly: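 A kinetic fluorescence read (Ex 525/Em 590 nm, every minute for 30 minutes) tracked resorufin from a G6PDH-diaphorase coupled GCK reaction. It contained 10 nM GST-GCK, 10 nM FLAG-GKRP, 5 mM glucose, 0.4 mM ATP in Hepes pH 7.6. Normalized to with/without-enzyme DMSO controls.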

Assay [5] deals with T1, Hexokinase-4 (Homo sapiens) + Glucokinase regulatory protein (Homo sapiens). As to the kind of experiment: qHTS assay for inhibitors of recombinant human GCK-GKRP interaction: ADP-Glo assay (AID 743206).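 Also: plate controls were DMSO plus enzyme for no effect and no enzyme for full effect.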 Put shortly: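 GST-GCK and FLAG-GKRP (15 nM each in the dispensed mix, with 2 uM S6P) react with 0.4 mM ATP and 5 mM glucose (final) in Hepes pH 7.6 for 60 min at room temperature. ADP is measured by ADP-Glo luminescence.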

Assay [6] shares this target. Description: qHTS assay for inhibitors of recombinant human GCK-GKRP interaction: HTRF assay (AID 743207).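 Also: 0% = DMSO with GCK present and -100% = DMSO wells lacking GCK.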 The procedure, abridged: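 After 60 min equilibration at room temperature with anti-FLAG XL665 and anti-GST antibodies, FRET ratio (665/615 nm, excitation 320 nm) was read. Proteins: GST-GCK and FLAG-GKRP, each 5 nM, plus 2 uM S6P, pH 7.1 buffer; GCK-free wells define minimum signal.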

The nature of assay [7]: qHTS Assay for Identifying Gametocytocidal Compounds (AID 743244).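 Also: % is scaled to controls: 0 for no effect and ±100 for the full control effect; actives lower the fluorescent signal which means gametocytes are killed.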 Particulars: P. falciparum 3D7 stage III-V gametocytes, alamarBlue, 72 h; max response: stronger effect = lower value. The procedure, abridged: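 Viability read-out was resazurin reduction (alamarBlue, 24 h) measured at Ex 525/Em 598 nm. Beforehand, late-stage (III-V) 3D7 P. falciparum gametocytes at 20,000 cells/well were incubated with compound 72 h at 37C under 5% CO2.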

The nature of assay [8]: qHTS profiling for inhibitors of Plasmodium falciparum (3D7) proliferation (AID 743322; call rule not given here;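 also: infected erythrocytes exposed to compound for 72 h before lysis; 100% = DMSO vehicle wells and 0% = 0.29 µM artemisinin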). The settings on record: P. falciparum 3D7 proliferation; at 28.7 µM (top of the series) unless noted. Put shortly:
(§1)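 Erythrocytes infected with P. falciparum (0.3% parasitemia, 2.5% hematocrit) incubated with compounds 72 h at 37 C, 5% CO2. Lysis with saponin/Triton buffer containing SYBR Green I, overnight at room temperature in the dark; DNA fluorescence (485/535 nm) normalised to 0.29 uM artemisinin and DMSO.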

Assay [9] is described as follows: qHTS profiling for inhibitors of Plasmodium falciparum (DD2) proliferation (AID 743323; call rule not given here). The settings on record: lower = more inhibition; at 28.7 µM (top of the series) unless noted. The procedure, abridged:
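P. falciparum Dd2-infected erythrocytes (0.3% parasitemia, 2.5% hematocrit) exposed 72 h at 37 C, 5% CO2. Lysis with SYBR Green, overnight at room temperature, fluorescence 485/535 nm; normalized to 0.29 uM artemisinin and DMSO.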

The nature of assay [10]: qHTS profiling for inhibitors of Plasmodium falciparum (HB3) proliferation (AID 743324).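 Also: 100% = DMSO vehicle wells and 0% = artemisinin-treated control wells.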 The settings on record: Plasmodium falciparum HB3 blood-stage proliferation; at 28.7 µM (top of the series) unless noted. Put shortly: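 P. falciparum HB3 grown in erythrocytes (0.3% parasitemia, 2.5% hematocrit final) with compound for 72 h at 37 C, 5% CO2. Parasite DNA detected by SYBR Green after saponin/triton lysis overnight; normalized to 0.29 uM artemisinin and DMSO.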

Assay [11] is described as follows: qHTS profiling of the MIPE4 collection as inhibitors of Plasmodium falciparum (3D7) proliferation (AID 743344; call rule not given here;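 also: scaled between DMSO vehicle wells and 0.29 µM artemisinin as full inhibition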). Particulars: P. falciparum 3D7 in erythrocytes, SYBR Green DNA fluorescence, 72 h; at 28.5 µM (top of the series). The procedure, abridged: as §1
Assay [12] is described as follows: qHTS profiling of the MIPE4 collection as inhibitors of Plasmodium falciparum (DD2) proliferation (AID 743345; call rule not given here). Particulars: P. falciparum Dd2 in erythrocytes, SYBR Green DNA, 72 h; at 28.5 µM (top of the series). Put shortly:
as §1

Assay [13] in a line: qHTS profiling of the MIPE4 collection as inhibitors of Plasmodium falciparum (DD2) proliferation (Rep 2) (AID 743346; call rule not given here). Particulars: P. falciparum Dd2 in erythrocytes, SYBR Green DNA, 72 h; at 28.5 µM (top of the series). Put shortly: as §1
A short description of assay [14]: qHTS profiling of the MIPE4 collection as inhibitors of Plasmodium falciparum (HB3) proliferation (AID 743347; call rule not given here;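 also: plate controls were DMSO vehicle wells for no effect and artemisinin wells for full effect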). Particulars: P. falciparum HB3 in erythrocytes, SYBR Green DNA, 72 h; at 28.5 µM (top of the series). Put shortly: as §1

T1 sequence (P35557 whole entry, looked up): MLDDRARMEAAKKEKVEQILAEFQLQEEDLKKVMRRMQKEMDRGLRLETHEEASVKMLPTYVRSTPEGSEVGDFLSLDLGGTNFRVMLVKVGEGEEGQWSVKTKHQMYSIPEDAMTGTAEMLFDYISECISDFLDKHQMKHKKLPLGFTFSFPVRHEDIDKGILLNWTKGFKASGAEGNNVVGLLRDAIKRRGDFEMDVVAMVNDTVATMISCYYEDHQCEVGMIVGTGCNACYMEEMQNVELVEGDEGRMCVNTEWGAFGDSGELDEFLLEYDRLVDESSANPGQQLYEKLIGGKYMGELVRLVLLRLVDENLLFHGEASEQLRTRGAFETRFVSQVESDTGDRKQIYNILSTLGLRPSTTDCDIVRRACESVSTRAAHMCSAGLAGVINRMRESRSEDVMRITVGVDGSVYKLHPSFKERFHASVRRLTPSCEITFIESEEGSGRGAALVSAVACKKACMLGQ
T1 sequence (Q14397 whole entry, looked up): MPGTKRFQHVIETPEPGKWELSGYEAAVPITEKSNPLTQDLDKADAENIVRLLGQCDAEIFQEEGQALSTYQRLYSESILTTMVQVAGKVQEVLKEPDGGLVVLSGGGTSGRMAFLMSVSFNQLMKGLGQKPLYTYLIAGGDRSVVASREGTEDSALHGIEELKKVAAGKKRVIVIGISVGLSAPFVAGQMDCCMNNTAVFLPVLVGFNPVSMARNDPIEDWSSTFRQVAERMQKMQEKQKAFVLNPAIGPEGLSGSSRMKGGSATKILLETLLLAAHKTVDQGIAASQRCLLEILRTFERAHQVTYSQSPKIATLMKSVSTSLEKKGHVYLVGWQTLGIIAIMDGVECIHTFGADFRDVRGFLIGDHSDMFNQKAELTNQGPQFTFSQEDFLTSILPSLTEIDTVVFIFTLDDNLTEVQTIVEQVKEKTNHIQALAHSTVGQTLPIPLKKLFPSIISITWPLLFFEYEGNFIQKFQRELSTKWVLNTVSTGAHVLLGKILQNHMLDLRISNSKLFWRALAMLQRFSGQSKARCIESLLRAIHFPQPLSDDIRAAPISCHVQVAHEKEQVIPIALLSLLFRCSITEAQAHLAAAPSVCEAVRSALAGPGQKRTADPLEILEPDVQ

On to `NC(=O)C(=O)O`, for which the Potency result in assay [1], in [2], in assay [3], in assay [5] and in assay [6] was “inactive” in each case. The result in [4] was inactive. Besides, the max response in assay [7] was 24.1% (inactive).

For `Oc1cc2c(cc1O)CN(C(=S)NCCc1ccc(Cl)cc1)CCC2`, the Potency result in assay [1] and in assay [3] was “inactive” each time. Moreover, the result in [4] was inactive.

As to `Fc1cccc(/C=N/N=C/c2cccc(F)c2)c1`, the Potency result in assay [1], in assay [2], in assay [5] and in assay [6] was “inactive” throughout. For the same compound, the result in [4] was inactive. The max response in assay [7] was 22.7% (inactive).

As to `CC1OC1P(=O)(O)O` (configuration not stated), the Potency result in assay [1], in assay [2], in assay [3], in assay [5] and in [6] was “inactive” in each case. Moreover, the outcome in [4] was inactive. Moreover, the max response in [7] is -9.6% (inactive).

Regarding `N#C/C(=C\c1ccc(O)c(O)c1)C(=O)c1ccc(O)c(O)c1`, the Potency entry in assay [1], in assay [2], in assay [3], in [5] and in assay [6] was “inactive” each time. Besides, the result in assay [4] was inactive. Further, the max response in [7] was 10.5% (inactive).

Consider `NCCCCC(=O)O`, for which the Potency result in assay [1], in assay [2], in assay [3], in assay [5] and in assay [6] was “inactive” throughout. Moreover, in assay [4], the outcome was inactive. In addition, in assay [7], the max response was 12.2% (inactive).

Take `Cc1ccc(C(=O)O[C@H](C(=O)O)[C@@H](OC(=O)c2ccc(C)cc2)C(=O)O)cc1` (tested in a mixture with another compound): the Potency result in assay [1], in assay [2], in [3], in assay [5] and in assay [6] was “inactive” in each case. Besides, the outcome in [4] was inactive. Moreover, the max response in [7] is -5.55% (inactive).

Regarding `c1ccc(-c2ccccn2)nc1`, the Potency result in assay [1], in [2], in [3], in [5] and in assay [6] was “inactive” throughout. The outcome in assay [4] was inactive. Besides, the max response in assay [7] is 29.6% (inactive).

For the compound `C=CC(C)=C[C@@]1(C)SC(=O)C(C)=C1O`, the Potency entry in assay [1], in assay [2], in [3], in assay [5] and in assay [6] was “inactive” in each case. The outcome in [4] was inactive. The max response in assay [7] is 15.5% (inactive). The remaining parasite growth % (stronger effect = lower value) in assay [8] was determined as 98%. This compound showed an activity, percent of control in assay [9] of 98.3%. In addition, the remaining proliferation (% of control), lower = more inhibition in assay [10] amounted to 92.5%. Moreover, the parasite growth, % of DMSO control in assay [11] is 98.9%. Moreover, the parasite growth remaining, % of DMSO control (lower = more inhibition) in assay [12] was determined as 108%. In addition, the parasite growth, % of control (lower = inhibition) in assay [13] was 151%. For the same compound, the growth, % of control in [14] was 77.3%.

In the case of `N#C/C(=C\c1ccc(-c2cc(Cl)ccc2Cl)o1)C(=O)Nc1cccc2ncccc12`, the Potency entry in [1], in [2], in assay [3], in assay [5] and in [6] was “inactive” throughout. In addition, in [4], the outcome was inactive. Moreover, the max response in assay [7] was -7.88% (inactive).

As to `N#C/C(=C\c1ccc(O)c(O)c1)C(=O)NCc1ccccc1`, the Potency entry in assay [1], in assay [2], in assay [3] and in [5] was “inactive” throughout. Also, the result in assay [4] was inactive. Moreover, the max response in [7] was 12.2% (inactive).

On to `CC(C)(C=O)Cc1cc(C(C)(C)C)c(O)c(C(C)(C)C)c1`, for which the Potency result in assay [1], in [2], in [3], in assay [5] and in assay [6] was “inactive” each time. In addition, the outcome in assay [4] was inactive. Besides, in [7], the max response is 8.22% (inactive).

With `CCCCCCCC/C=C\CCCCCCCC(=O)NCCO`, the Potency entry in [1], in assay [2], in assay [3], in assay [5] and in [6] was “inactive” throughout. Besides, the outcome in assay [4] was inactive. For the same compound, the max response in assay [7] is 8.34% (inactive).

In the case of `COC(=O)c1c(C)[nH]c(C)c1C(=O)c1ccccc1Cc1ccccc1`, the Potency result in assay [1], in assay [2], in [3] and in [5] was “inactive” in each case. Further, the result in [4] was inactive. In assay [7], the max response is -0.767% (inactive).

Take `NO`: the Potency entry in [1], in assay [2], in [3], in assay [5] and in assay [6] was “inactive” each time. In addition, the outcome in assay [4] was inactive. Further, the max response in [7] is -10.7% (inactive).

Turning to `O=C(O)CC1CC(c2ccccc2)=NO1` (configuration not stated), the Potency result in assay [1], in [2], in assay [3] and in [5] was “inactive” in each case. In addition, the outcome in assay [4] was inactive. Also, in assay [7], the max response was -4.91% (inactive).

As to `C[N+]1(C)C2CC(OC(=O)[C@H](CO)c3ccccc3)CC1C1OC12` (some centres not stated), the Potency result in [1], in assay [2], in assay [3] and in [5] was “inactive” throughout. Also, the outcome in [4] was inactive. In [7], the max response is -7.69% (inactive) and 8.7% (inactive).

For `CCCCN1CCC(n2c(=O)[nH]c3ccccc32)CC1`, the Potency entry in assay [1], in assay [2] and in assay [3] was “inactive” in each case. Besides, in [4], the outcome was inactive. In assay [7], the max response is 5.22% (inactive).

With `Nc1ncnc2c1ncn2[C@@H]1O[C@H](COP(=O)(O)OP(=O)(O)OP(=O)(O)OP(=O)(O)OC[C@@H]2O[C@H](n3cnc4c(N)ncnc43)[C@@H](O)[C@H]2O)[C@@H](O)[C@H]1O`, the Potency in assay [1] is 8.2 µM (active). The Potency entry in assay [2], in [3] and in assay [5] was “inactive” throughout. For the same compound, the result in [4] was inactive. In addition, in [7], the max response is 11.9% (inactive).

Take `NC(=S)c1ccc[n+]([C@@H]2O[C@@H](COP(=O)([O-])OP(=O)(O)OC[C@H]3O[C@@H](n4cnc5c(N)ncnc54)[C@H](OP(=O)(O)O)[C@@H]3O)C(O)C2O)c1` (some centres not stated): the Potency result in assay [1], in assay [2], in assay [3], in assay [5] and in assay [6] was “inactive” each time. Moreover, the outcome in [4] was inactive. Further, the max response in assay [7] was 5.56% (inactive).

Regarding `CC1CN(S(=O)(=O)c2cccc3cnccc23)CCN1` (configuration not stated), the Potency entry in [1], in assay [2], in [3], in assay [5] and in assay [6] was “inactive” in each case. Besides, in [4], the result was inactive. Besides, the max response in assay [7] is 23.3% (inactive).
